Experiment [1] can be described thus: antimalarial activity against Dd2 strain (AID 2302;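 active means growth inhibition above 50% at the single 2 µM test dose, taken to imply half-maximal potency below 2 µM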;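 further: 0% = DMSO untreated growth and 100% = chloroquine plus artemisinin killed control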). The note with it: P. falciparum Dd2 in RBCs, LDH growth readout, 72 h; at 2 µM; stronger effect = higher value.
Experiment [2] can be described thus: HepG2 cytotoxicity, primary screen, cytotoxicity control for P. falciparum antimalarial project, cell-based, ATP luminescence (AID 2303;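 active means inhibition above 50%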;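 further: 0% = DMSO wells and 100% = digitonin-killed cells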). Conditions: HepG2 viability, 24-48 h, at 10 µM, stronger effect = higher value.
In experiment [3] the target is L-lactate dehydrogenase (Plasmodium falciparum (isolate CDC / Honduras)) (UniProt Q27743). The experiment can be described thus: PfLDH activity inhibition – cell lysate, 3D7 strain, counter-screen for P. falciparum growth inhibition project (AID 2304).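 Further: 0% = vehicle and 100% = reference inhibitor.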 The note with it: P. falciparum 3D7 crude extract, LDH APAD/NBT absorbance; at 2 µM; stronger effect = higher value. (In general: A counterscreen serves to expose hits that act by an unwanted route or on another target.)

A short description of experiment [4]: inhibition of 3D7 malaria parasite growth – strain 3D7 (AID 2306).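 Further: 0% = DMSO wells and 100% = chloroquine plus artemisinin control wells.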 Conditions: P. falciparum 3D7 erythrocytic growth, LDH absorbance, 72 h; at 2 µM; stronger effect = higher value.
Experiment [5] addresses Calcium-dependent protein kinase 1 (Plasmodium falciparum (isolate 3D7)) (UniProt P62344). The experiment can be described thus: PfCDPK1 kinase inhibitors, biochemical, TCAMS library (AID 1159585; cut-off not given, nearly all actives have IC50 up to about 0.98 µM;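 further: inhibitors leave more ATP so luminescence rises with inhibition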). Conditions: recombinant PfCDPK1, Kinase-Glo ATP depletion luminescence. (In general: In Kinase-Glo more light means more ATP remaining.)
The target of experiment [6] is Plasmodium falciparum protein kinase 6 (PK6, PF3D7_1337100) (UniProt Q8IDW1). Kind of experiment: PfPK6 kinase inhibitors, biochemical, TCAMS library (AID 1159586). Conditions: recombinant PfPK6, Kinase-Glo ATP depletion luminescence.
Experiment [7] concerns the target Protein kinase 7 (PK7), Plasmodium falciparum 3D7 (PF3D7_0213400) (UniProt Q7YTF7). The experiment can be described thus: inhibition of Plasmodium PK7 catalytic activity – biochemical, TCAMS antimalarial set, Kinase-Glo luminescence (AID 1159587). Conditions: recombinant PfPK7, Kinase-Glo ATP depletion luminescence.
Experiment [8] deals with Calcium-dependent protein kinase 4 (Plasmodium falciparum (isolate 3D7)) (UniProt Q8IBS5). The experiment can be described thus: PfCDPK4 kinase inhibitors, biochemical, TCAMS library (AID 1159588; cut-off not given, nearly all actives have IC50 up to about 0.91 µM). Conditions: recombinant PfCDPK4, Kinase-Glo ATP depletion luminescence.

A number with no mark means an inactive call. For part of these data: Measured potencies and affinities stand elsewhere. Calls of active or inactive are those of the source. Unless noted, how the calls were made is not given here.

Chain of Calcium-dependent protein kinase 1 (Plasmodium falciparum (isolate 3D7)) (P62344 whole entry, looked up): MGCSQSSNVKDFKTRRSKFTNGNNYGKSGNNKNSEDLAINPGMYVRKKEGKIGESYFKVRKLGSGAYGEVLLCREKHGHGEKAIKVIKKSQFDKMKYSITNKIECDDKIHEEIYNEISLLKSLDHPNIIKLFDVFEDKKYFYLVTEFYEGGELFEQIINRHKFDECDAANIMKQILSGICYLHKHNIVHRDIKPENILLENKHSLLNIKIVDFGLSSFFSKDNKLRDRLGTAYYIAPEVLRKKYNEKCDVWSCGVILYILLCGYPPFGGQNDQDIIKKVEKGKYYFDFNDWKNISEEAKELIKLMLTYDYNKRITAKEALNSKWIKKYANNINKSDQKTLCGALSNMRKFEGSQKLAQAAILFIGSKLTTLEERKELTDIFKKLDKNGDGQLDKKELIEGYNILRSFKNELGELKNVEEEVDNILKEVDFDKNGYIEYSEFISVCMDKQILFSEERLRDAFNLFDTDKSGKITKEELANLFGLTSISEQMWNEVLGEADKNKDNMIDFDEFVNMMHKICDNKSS
Chain of Calcium-dependent protein kinase 4 (Plasmodium falciparum (isolate 3D7)) (Q8IBS5 whole entry, looked up): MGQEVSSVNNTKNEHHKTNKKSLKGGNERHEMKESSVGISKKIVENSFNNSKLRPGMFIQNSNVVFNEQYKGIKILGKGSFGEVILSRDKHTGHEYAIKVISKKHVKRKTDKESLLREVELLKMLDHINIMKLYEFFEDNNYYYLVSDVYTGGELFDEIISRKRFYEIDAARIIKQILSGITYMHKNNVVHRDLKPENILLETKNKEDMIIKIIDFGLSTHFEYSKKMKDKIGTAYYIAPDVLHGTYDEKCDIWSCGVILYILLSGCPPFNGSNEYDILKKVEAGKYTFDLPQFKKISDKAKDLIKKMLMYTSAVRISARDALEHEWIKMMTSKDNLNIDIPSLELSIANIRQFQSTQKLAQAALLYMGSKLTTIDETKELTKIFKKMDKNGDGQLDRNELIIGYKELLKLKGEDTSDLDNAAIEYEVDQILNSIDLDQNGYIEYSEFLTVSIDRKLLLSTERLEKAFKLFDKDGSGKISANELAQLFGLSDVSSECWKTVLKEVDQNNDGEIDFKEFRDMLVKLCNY
Chain of Protein kinase 7 (PK7), Plasmodium falciparum 3D7 (PF3D7_0213400) (Q7YTF7 1-343): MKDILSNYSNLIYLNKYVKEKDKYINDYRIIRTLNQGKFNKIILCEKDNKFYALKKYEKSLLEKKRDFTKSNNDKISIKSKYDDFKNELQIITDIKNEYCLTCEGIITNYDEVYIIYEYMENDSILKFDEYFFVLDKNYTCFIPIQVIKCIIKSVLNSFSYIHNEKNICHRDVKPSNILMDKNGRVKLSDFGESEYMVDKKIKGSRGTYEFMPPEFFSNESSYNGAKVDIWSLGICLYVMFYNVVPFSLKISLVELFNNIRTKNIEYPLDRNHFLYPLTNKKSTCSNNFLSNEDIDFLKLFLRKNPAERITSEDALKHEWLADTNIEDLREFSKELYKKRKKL
Chain of L-lactate dehydrogenase (Plasmodium falciparum (isolate CDC / Honduras)) (Q27743 whole entry, looked up): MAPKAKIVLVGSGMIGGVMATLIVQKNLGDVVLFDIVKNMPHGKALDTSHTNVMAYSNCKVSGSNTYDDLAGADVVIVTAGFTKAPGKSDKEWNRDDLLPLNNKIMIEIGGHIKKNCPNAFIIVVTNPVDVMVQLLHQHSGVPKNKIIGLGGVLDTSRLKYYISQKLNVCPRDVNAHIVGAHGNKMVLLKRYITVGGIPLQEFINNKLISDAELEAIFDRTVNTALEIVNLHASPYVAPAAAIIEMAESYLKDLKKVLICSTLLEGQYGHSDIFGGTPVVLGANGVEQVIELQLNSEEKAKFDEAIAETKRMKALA
Chain of Plasmodium falciparum protein kinase 6 (PK6, PF3D7_1337100) (Q8IDW1 1-305): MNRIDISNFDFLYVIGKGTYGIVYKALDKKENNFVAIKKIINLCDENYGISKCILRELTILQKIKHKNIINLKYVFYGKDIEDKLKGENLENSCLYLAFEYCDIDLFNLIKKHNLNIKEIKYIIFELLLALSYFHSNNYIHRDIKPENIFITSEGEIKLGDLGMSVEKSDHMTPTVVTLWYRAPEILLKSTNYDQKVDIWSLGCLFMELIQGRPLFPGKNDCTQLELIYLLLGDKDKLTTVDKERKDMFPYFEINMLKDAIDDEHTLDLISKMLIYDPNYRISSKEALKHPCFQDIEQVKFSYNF

A word on the inhibition: it is the drop in the measured response relative to a control, in per cent. In the case of `CC1(C)N=C(N)N=C(N)N1OCCCCCOc1ccccc1`, the growth inhibition in experiment [1] was 97% (active); in experiment [4], 95% (active). The inhibition in experiment [2] is 61% (active); in experiment [3] it was 4%. The outcome in experiment [5], in experiment [6], in experiment [7] and in experiment [8] was inactive.

On to `COc1ccc2ncc(F)c([C@@H](O)CN3CCC(NCc4cc(C#N)c5c(c4)CCO5)CC3)c2n1`, for which the growth inhibition in experiment [1] is 50% (active); in experiment [4], 92% (active). For the same compound, the inhibition in experiment [2] is 15%; in experiment [3] it was 4%. Besides, the outcome in experiment [5], in experiment [6], in experiment [7] and in experiment [8] was inactive.

Take `Nc1ccnc(N2CCC(CCOc3cc(C(F)(F)F)nc4c(C(F)(F)F)cccc34)CC2)c1`: the values for the growth inhibition in experiment [1] and in experiment [4] were 17% and 98% (active), respectively. Moreover, the inhibition in experiment [2] was 35%; in experiment [3], -1%. Also, the result in experiment [5], in experiment [6], in experiment [7] and in experiment [8] was inactive.

`OC(c1ccc(Cl)cc1)(c1ccc(Cl)cc1)C(c1ccc(Cl)cc1)n1ccnc1` (centres undefined): the figures for the growth inhibition in experiment [1] and in experiment [4] were 100% (active) and 101% (active), respectively. Further, the inhibition in experiment [2] is 15%; in experiment [3], -3%. In addition, the result in experiment [5], in experiment [6], in experiment [7] and in experiment [8] was inactive.

`COc1ccc(CNC2CCN(C)CC2)cc1-c1ccc(S(=O)(=O)NCCc2ccccn2)s1`: the growth inhibition in experiment [1] was 12%; in experiment [4], 100% (active). In addition, the figures for the inhibition in experiment [2] and in experiment [3] were 6% and 3%, respectively. Moreover, the outcome in experiment [5], in experiment [6], in experiment [7] and in experiment [8] was inactive.

For `O=C(CCC1CCCC1)N(Cc1ccc(-c2ccc(CNCCc3ccccc3)cc2)cc1)C1CCCNC1` (centres undefined), the growth inhibition was 71% (active) in experiment [1] and 90% (active) in experiment [4]. The inhibition in experiment [2] was 99% (active); in experiment [3] it was -2%. Moreover, the outcome in experiment [5], in experiment [6], in experiment [7] and in experiment [8] was inactive.

On to `OCCC1CCN(Cc2ccc(-c3ccc(-c4nc5ccccc5[nH]4)cc3)cc2)CC1`, for which the growth inhibition in experiment [1] is 98% (active); in experiment [4], 99% (active). Further, the inhibition in experiment [2] is 35%; in experiment [3] it was 2%. The result in experiment [5], in experiment [6], in experiment [7] and in experiment [8] was inactive.

`COc1cc(OC)cc(-c2nn(-c3ccc([N+](=O)[O-])cc3C#N)c(=S)n2CC2CCCO2)c1` (centres undefined): the growth inhibition in experiment [1] was 75% (active); in experiment [4], 98% (active). For the same compound, the inhibition in experiment [2] was 9%; in experiment [3] it was 0%. The outcome in experiment [5], in experiment [6], in experiment [7] and in experiment [8] was inactive.

Consider `CC(C)CCN(Cc1cncn1Cc1cccc(C(F)(F)F)c1)C(=O)c1cncc(-c2ccccc2)c1`, for which the growth inhibition in experiment [1] is 4%; in experiment [4], 100% (active). For the same compound, the inhibition in experiment [2] was 15%; in experiment [3] it was -3%. In addition, the outcome in experiment [5], in experiment [6], in experiment [7] and in experiment [8] was inactive.

With `CNC(=O)COc1cc(C)c(C2CCN(CCCCNC(=O)c3ccc(-c4ccc(C(F)(F)F)cc4)cc3)CC2)cc1C`, the results for the growth inhibition in experiment [1] and in experiment [4] were 72% (active) and 100% (active), respectively. In addition, the inhibition is 38% in experiment [2] and 4% in experiment [3]. Further, the result in experiment [5], in experiment [6], in experiment [7] and in experiment [8] was inactive.

Turning to `Cc1cccc2[nH]c(-c3cccc(-c4ccc(CNCCCN5CCCC5=O)cc4)c3)nc12`, the results for the growth inhibition in experiment [1] and in experiment [4] were 38% and 101% (active), respectively. Besides, the figures for the inhibition in experiment [2] and in experiment [3] were 5% and 2%, respectively. In addition, the result in experiment [5], in experiment [6], in experiment [7] and in experiment [8] was inactive.

On to `C[C@@H]1CN(c2cnn(Cc3cccc(NC(=O)Nc4ccc(-c5ccccc5)cc4)c3)c(=O)c2Cl)C[C@H](C)N1`, for which the growth inhibition in experiment [1] is 67% (active); in experiment [4], 101% (active). In addition, the inhibition was 6% in experiment [2] and 1% in experiment [3]. The outcome in experiment [5], in experiment [6], in experiment [7] and in experiment [8] was inactive.

As to `O=C(/C=C/c1cccc(C(F)(F)F)c1)NCCCCCN1CCC(c2c[nH]c3ccccc23)CC1`, the values for the growth inhibition in experiment [1] and in experiment [4] were 14% and 90% (active), respectively. The inhibition is 70% (active) in experiment [2] and 0% in experiment [3]. The result in experiment [5], in experiment [6], in experiment [7] and in experiment [8] was inactive.

Take `CCc1ccc(S(=O)(=O)Nc2ccc(CCN(C)C3CCN(C)CC3)cc2)cc1`: the figures for the growth inhibition in experiment [1] and in experiment [4] were 9% and 86% (active), respectively. The inhibition in experiment [2] was 25%; in experiment [3], -4%. The outcome in experiment [5], in experiment [6], in experiment [7] and in experiment [8] was inactive.

As for `Cc1c(Cl)cccc1NC(=S)NN=Cc1ccccn1`, the values for the growth inhibition in experiment [1] and in experiment [4] were 85% (active) and 99% (active), respectively. Besides, the results for the inhibition in experiment [2] and in experiment [3] were 58% (active) and 5%, respectively. Also, the outcome in experiment [5], in experiment [6], in experiment [7] and in experiment [8] was inactive.

On to `CCOc1ccc(S(=O)(=O)N(C)c2ccc(OCC(=O)Nc3nccs3)cc2)cc1`, for which the growth inhibition in experiment [1] is 4%; in experiment [4] it was 95% (active). Further, the inhibition is 8% in experiment [2] and 3% in experiment [3]. In addition, the result in experiment [5], in experiment [6], in experiment [7] and in experiment [8] was inactive.

On to `CC(CN(C)C)C(=O)Nc1cccc(-c2ccc(-c3nc4ccccc4[nH]3)s2)c1` (centres undefined), for which the growth inhibition in experiment [1] was 47%; in experiment [4] it was 100% (active). Besides, the inhibition in experiment [2] is 13%; in experiment [3], 7%. The result in experiment [5], in experiment [6], in experiment [7] and in experiment [8] was inactive.

As to `O=C(Nc1cccc(F)c1)N(Cc1ccc(-c2ccc(CN3CCNCC3)cc2)cc1)C1CCN(Cc2ccccc2)CC1`, the growth inhibition in experiment [1] is 53% (active); in experiment [4] it was 101% (active). Also, the inhibition in experiment [2] is 18%; in experiment [3], 0%. In addition, the result in experiment [5], in experiment [6], in experiment [7] and in experiment [8] was inactive.

The values above are taken from PubChem BioAssay.
